This is an account of results in PubChem BioAssay (EPA / NIEHS).

The source made the active and inactive calls. How the source made its calls: active means hit-call score of the fitted dose curve at least 0.9, where 1 is the maximum; inconclusive means response in the unintended direction; inactive means score below 0.9.

A short description of the assay: Tanguay_ZF_120hpf_MORT_legacy: (Legacy) Oregon State University Tanguay Lab 120 Hour Post-fertilization zebrafish Assay for Mortality (AID 2283633). The protocol:
Tanguay_ZF_120hpf_legacy is a whole embryo, multiplexed endpoint assay using zebrafish larvae exposed for 120 hours post fertilization on a 96-well plate.Tanguay_ZF_120hpf_MORT_legacy is one of one assay component(s) measured or calculated from the Tanguay_ZF_120hpf_legacy assay. It is designed to make measurements of embryonic mortality as detected with brightfield microscopy of developing zebrafish embryos.Data from the assay component Tanguay_ZF_120hpf_MORT_legacy was analyzed into 1 assay endpoints. This assay endpoint, Tanguay_ZF_120hpf_MORT_legacy, was analyzed in the positive analysis fitting direction relative to DMSO as the negative control and baseline of activity. Using a type of viability reporter, gain-of-signal activity can be used to understand changes in developmentals as they relate to the whole embryo. To generalize the intended target to other relatable targets, this assay endpoint is annotated to the embryonic mortality intended target family, where the subfamily is embryonic mortality.
Zebrafish husbandry: Tropical 5D wild-type adult zebrafish were housed in at an approximate density of 1000 per 100 gallon tank at the Sinnhuber Aquatic Research Laboratory, Oregon State University, Corvallis, OR. Each tank was kept at standard laboratory conditions of 28C on a 14-h light/10-h dark photoperiod in fish water consisting of reverse osmosis water supplemented with a commercially available salt (Instant Ocean). Spawning funnels were placed into the tanks the night prior, and embryos were collected and staged. To increase bioavailability, the chorion was enzymatically removed using pronase (63.6mg/ml, >/= 3.5U/mg, Sigma-Aldrich: P5147) at 4 hours post fertilization (hpf) using a custom automated dechorionator.Chemical exposures: Six hpf dechorionated embryos were placed 1 embryo per well in a 96-well plate prefilled with 90 ul of EM using automated embryo placement systems (AEPS). Ten microliters of each row of dilution plate 2 was added to 2 exposure plates. The final DMSO concentration used was 0.64% (vol/vol). Thirty-two embryos were also exposed to 5uM trimethyltin chloride (positive control). Plates were sealed to prevent evaporation and foil covered to reduce light exposure and kept in a 28C incubator. Embryos were statically exposed until 120 hpf. At 24 hpf, embryos were assessed for photomotor response using a custom photomotor response analysis tool (PRAT) and for developmental toxicity endpoints (MO24: mortality at 24 hpf, DP: developmental progression, SM: spontaneous movement, and NC: notochord distortion). At 120 hpf, locomotor activity was measured using Viewpoint Zebralab and assessed for 18 endpoints. Zebrafish acquisition and analysis program (ZAAP), a custom program designed to inventory, acquire, and manage zebrafish data, was used to collect developmental endpoints as either present or absent (i.e., binary responses were recorded). If mortality occurred for an embryo (at either 24 or 120 hpf), the non-mortality endpoints were not measured.
As for `COc1cc(OC)nc(Sc2cccc(Cl)c2C(=O)O)n1`, the compound was classed as inactive.

As for `CSc1nc(NC(C)C)nc(NC(C)C)n1`, the result was inactive.

Turning to `Nc1nc(N)nc(NC2CC2)n1`, the outcome was inactive.

In the case of `CC(=NC#N)N(C)Cc1ccc(Cl)nc1`, the call was inactive.

For the compound `CCC(=O)Nc1ccc(Cl)c(Cl)c1`, the call was inactive.

On to `CCCOc1nn(C(=O)NS(=O)(=O)c2ccccc2C(=O)OC)c(=O)n1C`, for which the compound was called inactive.

In the case of `CN(C)NC(=O)CCC(=O)O`, the call was inactive.

Take `CCOP(=S)(OCC)SCCSCC`: the compound was called inactive.

Consider `O=C(O)c1cc(Oc2ccc(C(F)(F)F)cc2Cl)ccc1[N+](=O)[O-]`, for which the compound was classed as inactive.

Turning to `CC(C1CC1)C(O)(Cn1cncn1)c1ccc(Cl)cc1` (stereo not given), the call was inactive.

`CC1=NNC(=O)N(/N=C/c2cccnc2)C1`: the result was inactive.

Turning to `CCOP(=S)(OCC)OC(Cl)C(Cl)(Cl)Cl` (stereo not given), the compound was classed as inactive.

As for `COP(=O)(NC(C)=O)SC` (stereo not given), the compound was classed as inactive.

For the compound `COP(=O)(OC)OC(Br)C(Cl)(Cl)Br` (stereo not given), the compound was classed as inactive.

Turning to `CC(C)=CC1C(C(=O)OCN2C(=O)C3=C(CCCC3)C2=O)C1(C)C` (stereo not given), the result was inactive.

Broadly, the AC50 is the midpoint of the concentration-response curve, whichever way the signal moves. Turning to `CSC1=N[C@@](C)(c2ccccc2)C(=O)N1Nc1ccccc1`, the AC50 was 12.6 µM (active).

With `CCC(=NOC/C=C/Cl)C1=C(O)CC(C2CCOCC2)CC1=O` (stereo not given), the outcome was inactive.

For the compound `CCC(CC)Nc1c([N+](=O)[O-])cc(C)c(C)c1[N+](=O)[O-]`, the compound was classed as inactive.

Take `CC(COc1ccc(Oc2ccccc2)cc1)Oc1ccccn1` (stereo not given): the compound was classed as inactive.

Consider `CC1(C(=O)Nc2ccc(O)c(Cl)c2Cl)CCCCC1`, for which the call was inactive.

As for `COP(=O)(OC)SCn1c(=O)oc2cc(Cl)cnc21`, the compound was called inactive.

Regarding `CCOP(=O)(OCC)Oc1cc(C)nc(C(C)C)n1`, the compound was classed as inactive.

Regarding `CCCCOC(=O)[C@@H](C)Oc1ccc(Oc2ccc(C#N)cc2F)cc1`, the call was inactive.

Take `Cc1cc(C2CC2)nc(Nc2ccccc2)n1`: the compound was classed as inactive.

For `CCCCN(CC)c1c([N+](=O)[O-])cc(C(F)(F)F)cc1[N+](=O)[O-]`, the outcome was inactive.

`C=C(C)[C@H]1Cc2c(ccc3c2O[C@@H]2COc4cc(OC)c(OC)cc4[C@@H]2C3=O)O1`: the AC50 is 0.347 µM (active).

For `CN(C)[C@@H]1C(=O)C(C(N)=O)=C(O)[C@@]2(O)C(=O)C3=C(O)c4c(O)cccc4[C@@](C)(O)[C@H]3[C@H](O)[C@@H]12`, the compound was classed as inactive.

For `COP(=O)(OC)C(O)C(Cl)(Cl)Cl` (stereo not given), the call was inactive.

For the compound `FC(F)C(F)(F)OCC(Cn1cncn1)c1ccc(Cl)cc1Cl` (stereo not given), the result was inactive.

Consider `CCNc1nc(Cl)nc(NC(C)(C)C#N)n1`, for which the compound was classed as inactive.

As to `CNC(=O)ON=C(C)SC`, the compound was classed as inactive.

`O=c1ccc(=O)[nH][nH]1`: the compound was called inactive.

For the compound `CCCCSP(=O)(SCCCC)SCCCC`, the compound was classed as inactive.

For `CCOC(=O)COc1cc(-c2nn(C)c(OC(F)F)c2Cl)c(F)cc1Cl`, the call was inactive.

With `C[N+]1(C)CCCCC1`, the call was inactive.

With `Cc1ccn2nc(S(=O)(=O)Nc3c(F)cccc3F)nc2n1`, the compound was classed as inactive.

For `CNc1cnn(-c2cccc(C(F)(F)F)c2)c(=O)c1Cl`, the compound was classed as inactive.

As for `CCOP(=S)(OCC)Oc1ccc([N+](=O)[O-])cc1`, the compound was classed as inactive.

For `CC(Oc1cccc(Cl)c1)C(=O)O` (stereo not given), the outcome was inactive.

Take `C#CCC1=C(C)C(OC(=O)C2C(C=C(C)C)C2(C)C)CC1=O` (stereo not given): the compound was classed as inactive.
